# Test results: PubChem BioAssay AID588763 (NMMLSC, 2011)
# Results with a measured potency or affinity are listed apart. A number with no mark means an inactive call. Activity calls are given as the source filed them. No rule for the calls is given here.
# Target: Beta-2 adrenergic receptor (Homo sapiens) (UniProt P07550)
# Test: ADRB2 activation measured by internalization – cell-based, FAP fluorogen, flow cytometry, cherry pick 1, dose response (AID 588763)
# Conditions: AM2.2-beta2AR cells, 90 min; series mostly up to 33 µM; activation (receptor internalization): at the top concentration
# Sequence of Beta-2 adrenergic receptor (Homo sapiens) (P07550 whole entry, looked up): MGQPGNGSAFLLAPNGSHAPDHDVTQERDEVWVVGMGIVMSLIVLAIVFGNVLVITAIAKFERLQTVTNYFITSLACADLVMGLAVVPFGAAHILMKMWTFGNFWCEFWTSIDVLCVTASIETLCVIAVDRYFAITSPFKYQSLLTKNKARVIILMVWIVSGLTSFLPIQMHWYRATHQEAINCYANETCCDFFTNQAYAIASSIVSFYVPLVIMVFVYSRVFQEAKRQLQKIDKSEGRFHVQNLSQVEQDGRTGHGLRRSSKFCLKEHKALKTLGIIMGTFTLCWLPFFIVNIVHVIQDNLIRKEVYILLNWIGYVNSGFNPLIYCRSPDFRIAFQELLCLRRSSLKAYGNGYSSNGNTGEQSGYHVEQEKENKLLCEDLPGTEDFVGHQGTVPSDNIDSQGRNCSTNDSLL
Structure (SMILES),outcome,activation (receptor internalization)
COc1ccc(OC)c(S(=O)(=O)N(C)CC(=O)N2CCN(c3ccc(F)cc3)CC2)c1,inactive,
O=C(CN1CCOCC1)N1CCN(c2nnc(-c3ccccc3)c3ccccc23)CC1,,101%
COc1ccc(-n2nc3c(N4CCC(C(=O)NCc5ccco5)CC4)nnc(C)c3c2C)cc1,,11%
N=c1n(CC(=O)c2ccc(Br)cc2)c2ccccc2n1Cc1ccccc1,,110%
O=C(c1ccc(-c2nnc(Nc3ccccc3)c3ccccc23)cc1)N1C[C@H]2C[C@H](C1)c1cccc(=O)n1C2,,4.94%
O=C(c1ccc(OC2CCN(Cc3ccccc3C(F)(F)F)CC2)cc1)N1CCCCC1,,37.8%
COc1ccc(Cl)cc1NC(=O)COc1ccc(S(=O)(=O)N2CCOCC2)cc1C,,20.1%
Cc1ccc(-c2nnc(SCc3nc4ccccc4[nH]3)n2Cc2ccco2)cc1,,-2.47%
Cc1cc(S(=O)(=O)N2CCOCC2)ccc1OCC(=O)Nc1cccc(C(F)(F)F)c1,,6.22%
CC1CCCN(C(=O)C(C)Sc2nc(-c3ccccc3)cc(C(F)(F)F)n2)C1 (stereo not drawn),,70.8%
O=C(c1cc(COc2ccc(F)cc2Cl)on1)N1CC2C[C@@H]3CC1C[C@H](C2)C3,,-19%
COc1ccc(OC)c(NC(=O)c2sc3nc(C)cc(C)c3c2N)c1,,0.987% [at 1.22 µM]
O=C(c1ccc(OC2CCN(Cc3cccc(OCCO)c3)CC2)cc1)N1CCCC1,,-12.7%
COc1cc(NC(=O)c2ccc3c(c2)OCO3)ccc1NC(=O)c1ccco1,,-12.7%
CCOc1cccc(CN2CCC(Oc3ccc(C(=O)N4CCCC4)cc3)CC2)c1,,-17.1%
COc1ccc(S(=O)(=O)N(C)CC(=O)N2CCN(c3ccc(F)cc3)CC2)cc1OC,inactive,
Cc1cccc(C)c1NC(=O)Cn1nnc(-c2ccc(N3CCOCC3)cc2)n1,,-4.76%

Structure (SMILES),outcome,activation (receptor internalization)
CCC(NC(=O)c1cc(COc2cncc(Cl)c2)on1)c1ccc(C)cc1 (stereo not drawn),,-14.4%
N=c1n(Cc2ccc(Cl)cc2)c2ccccc2n1CC(O)COc1ccccc1 (stereo not drawn),,88.3%
CSc1nc(SCCO)c2sc3nc(-c4ccco4)c4c(c3c2n1)CC(C)(C)OC4,,66%
COC(=O)c1ccc(CN2CCC(Oc3ccc(C(=O)N4CCCCC4)cc3)CC2)cc1,,-1.5%
CCOc1ccc(NC(=O)COc2ccc(S(=O)(=O)N3CCCC3)cc2)cc1,,-10.2%
COc1ccc(OC)c(C(=O)NC(CC(N)=O)c2ccc(N3CCN(c4ccccn4)CC3)c([N+](=O)[O-])c2)c1 (stereo not drawn),,9.33%
CCOc1cc(/C=C2\CN(C)C/C(=C\c3ccc(O)c(OCC)c3)C2=O)ccc1O,,72.9%
COC(=O)c1ccccc1NC(=O)Cn1nnc(-c2ccc(OC)cc2)n1,,-4.84%
O=C(CCn1c(=O)[nH]c2ccsc2c1=O)NCc1ccc(F)cc1,,-7.29%
Cc1ccc(OCC(O)Cn2c(=N)n(Cc3ccccc3)c3ccccc32)cc1 (stereo not drawn),,45.7%
O=C(COc1ccc(S(=O)(=O)N2CCCCC2)cc1)Nc1ccccc1F,,-6.13%
CC(NCc1ccc(OCc2ccc(Cl)cc2)cc1)C(O)c1ccccc1 (stereo not drawn),,66.1%
COC(=O)c1ccc(CNC(=O)c2cc(COc3cncc(Cl)c3)on2)cc1,,4.05%
COc1cccc(CN2CCC(Oc3ccc(C(=O)N4CCCCC4)cc3)CC2)c1,,2.46%
Cn1nnnc1Sc1ncnc2scc(-c3cc4ccccc4o3)c12,,106%
O=C(NC1CCc2ccccc21)c1cc(COc2cncc(Cl)c2)on1 (stereo not drawn),,3.55%
